# Results: PubChem BioAssay AID651946 (Broad Institute, 2012)
# Entries with a potency or affinity are not part of this list. Activity calls are given as the source filed them.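 How the source made its calls: active means toxic compound whose fitted half-effect dose of signal loss is at most twice its top tested dose; inconclusive means flat fit losing 30 to 70% signal, or poor fit; inactive means the rest.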
# Assay: HeLa cell viability loss – plate reader, dry powder, cytotoxicity control, dose response (AID 651946)
# Details: ATP luminescence (CellTiter-Glo), 48 h; series mostly up to 26 µM
row,SMILES,outcome
1,COc1cccc(CSc2nnc(-c3ccccc3)o2)c1,inactive
2,FC(F)(F)c1ccccc1-c1nnc(SCc2ccccc2)o1,inactive
3,c1ccc(CNCCSc2nnc(-c3ccccc3)o2)cc1,inactive
4,Cc1ccccc1-c1nnc(SCc2ccccc2)o1,inactive
5,FC(F)(F)c1ccccc1CSc1nnc(-c2ccccc2)o1,inactive
6,Cc1ccccc1CSc1nnc(-c2ccccc2)o1,inactive
7,Fc1ccc(CSc2nnc(-c3ccncc3)o2)cc1,inactive
8,c1ccc(CSc2nnc(-c3ccncc3)o2)nc1,inactive
9,c1ccc(-c2nnc(SCCN3CCN(c4ccccc4)CC3)o2)cc1,inactive
10,c1ccc(-c2ccc(CSc3nnc(-c4ccccc4)o3)cc2)cc1,inactive
11,Fc1ccccc1CSc1nnc(-c2ccccc2)o1,inactive
12,FC(F)(F)Oc1cccc(-c2nnc(SCc3ccccc3)o2)c1,inactive
13,c1ccc(CSc2nnc(-c3ccco3)o2)cc1,inactive
14,COc1ccccc1-c1nnc(SCc2ccccn2)o1,inactive
15,Cc1cccc(CSc2nnc(-c3ccccc3)o2)c1,inactive
16,Fc1cccc(-c2nnc(SCc3ccccn3)o2)c1,inactive
17,Cc1ccc(-c2nnc(SCc3ccccc3)o2)cc1,inactive
18,CS(=O)(=O)c1ccc(CSc2nnc(-c3ccccc3)o2)cc1,inactive
19,CN(Cc1ccccc1)c1nnc(-c2ccccc2)o1,inactive

row,SMILES,outcome
1,CS(=O)(=O)c1cccc(-c2nnc(SCc3ccccc3)o2)c1,inactive
2,c1ccc(-c2nnc(SCc3cccnc3)o2)cc1,inactive
3,c1ccc(CSc2nnc(-c3cscn3)o2)cc1,inactive
4,Fc1cccc(CSc2nnc(-c3ccccc3)o2)c1,inactive
5,Fc1ccc(-c2nnc(SCc3cn(-c4ccccc4)nn3)o2)cc1,inactive
6,c1ccc(CSc2nnc(-c3ccccc3)s2)cc1,inactive
7,c1ccc(Cn2cc(CSc3nnc(C4CCC4)o3)nn2)cc1,inactive
8,Fc1ccc(CSc2nnc(-c3ccc(Cl)cc3)o2)cc1,inactive
9,c1ccc(CSc2nnc(-c3ccccn3)o2)cc1,inactive
10,CC1(O)CN(CCSc2nnc(-c3ccccc3)o2)C1,inactive
11,Fc1ccc(-c2nnc(SCc3ccccn3)o2)cc1,inactive
12,Cc1cccc(-c2nnc(SCc3ccccc3)o2)c1,inactive
13,Clc1ccc(-c2nnc(SCc3cn(Cc4ccccc4)nn3)o2)cc1,inactive
14,FC1(F)CN(CCSc2nnc(-c3ccccc3)o2)C1,inactive
15,FC(F)(F)c1ccc(-c2nnc(SCc3ccccc3)o2)cc1,inactive
16,c1ccc(CSc2nnc(-c3cccs3)o2)cc1,inactive
17,COc1cccc(-c2nnc(SCc3ccccc3)o2)c1,inactive
18,N#Cc1ccc(-c2nnc(SCc3ccccc3)o2)cc1,inactive
